Results: paper PMC5540273 (PLoS ONE, 2017)

Key:
Settings in all cases: concentration: 1 μM, replicates: in singlicate; n = 1
MAPKAPK5 = test system: MAPKAPK5
MARK1 = test system: MARK1
MARK2 = test system: MARK2
MARK3 = test system: MARK3
MARK4 = test system: MARK4
MAST1 = test system: MAST1
MEK1 = test system: T1, MEK1
T1 construct: gene MAP2K1

MEK2 = test system: T2, MEK2
T2 construct: gene MAP2K2

MEK3 = test system: T3, MEK3
T3 construct: gene MAP2K3

MEK4 = test system: T4, MEK4
T4 construct: gene MAP2K4

MEK5 = test system: T5, MEK5
T5 construct: gene MAP2K5

MEK6 = test system: T6, MEK6
T6 construct: gene MAP2K6

MELK = test system: MELK
MERTK = test system: MERTK
MET = test system: MET
MINK = test system: T7, MINK
T7 construct: gene MINK1

MKK7 = test system: MKK7
MKNK1 = test system: MKNK1
MKNK2 = test system: MKNK2
MLCK = test system: T8, MLCK
T8 construct: gene MYLK3
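Also: KINOMEscan kinase panel screen.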

Compound	%Inh (MAPKAPK5) [%]	%Inh (MARK1) [%]	%Inh (MARK2) [%]	%Inh (MARK3) [%]	%Inh (MARK4) [%]	%Inh (MAST1) [%]	%Inh (MEK1) [%]	%Inh (MEK2) [%]	%Inh (MEK3) [%]	%Inh (MEK4) [%]	%Inh (MEK5) [%]	%Inh (MEK6) [%]	%Inh (MELK) [%]	%Inh (MERTK) [%]	%Inh (MET) [%]	%Inh (MINK) [%]	%Inh (MKK7) [%]	%Inh (MKNK1) [%]	%Inh (MKNK2) [%]	%Inh (MLCK) [%]
CCc1ccc(-c2ccc3c(c2)-c2c(cnn2C)S(=O)(=O)N3C)cc1	0	0	0	3	7	0	1	0	0	6	0	0	0	0	26	0	0	0	0	1
NCCCC(NC(=O)c1cc(Br)c(-c2ccnc3[nH]ccc23)s1)c1ccccc1.O=C(O)C(F)(F)F.O=C(O)C(F)(F)F (stereo not drawn) [GSK1287544]	0	0	2	20	4	0	0	0	71	50	7	0	54	55	6	27	16	0	83	47
Cc1ccc(C(=O)Nc2ccc(Nc3ccnc4cc(-c5nccs5)ccc34)cc2O)cc1.Cl [GW494702]	0	0	0	0	0	15	13	0	0	21	99.9	0	1	24	0	47	0	22	8	12
CCS(=O)(=O)c1ccc(OC)c(Nc2nccc(-c3c(-c4cccc(NC(=O)c5c(F)cccc5F)c4)nn4ncccc34)n2)c1 [GSK326180]	0	6	22	0	9	0	31	18	2	25	99.6	0	0	9	2	0	14	3	12	0
CC(=O)Nc1nc2cnc(Nc3cc(NC(=O)c4cccc(C5(C#N)CC5)c4Cl)ccc3C)nc2s1	0	1	19	0	10	23	0	0	0	5	12	25	0	17	8	0	10	16	0	0
Cc1ccc(S(=O)(=O)Nc2ccc(Nc3nccc(Nc4cccc5[nH]ncc45)n3)cc2)cc1 [GSK581271]	0	0	0	0	7	7	0	0	0	10	69	0	0	9	0	0	0	0	1	0
Cc1occc1-c1ncc(OC[C@@H](N)Cc2c[nH]c3ccccc23)cc1-c1ccc2[nH]nc(C)c2c1.O=C(O)C(F)(F)F [GSK682037]	0	44	62	68	33	35	7	0	90.7	43	76	13	50	66	45	97.2	17	0	0	39
O=C(Nc1n[nH]c2cc(-c3ccoc3)ccc12)C1CC1 [SB-738481]	10	11	15	0	0	37	2	18	23	3	45	0	0	0	0	44	0	0	15	34
O=C(Nc1cccc(-c2nn3ccccc3c2-c2ccnc(Nc3cccc(F)c3)n2)c1)c1c(F)ccc(F)c1Cl [GSK357952]	0	0	3	3	0	0	0	15	0	25	88	0	0	51	0	0	0	0	29	0
